Data from PubChem BioAssay (NCI).
About 83,000 compounds went through this panel and 20% of them were active in at least one assay; those are over-represented in the sample as a whole.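 The endpoint reported here, percent growth, reads 100 for growth as untreated, 0 for no net growth and -100 for all cells dead.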 Unmarked numbers belong to inactive results. The source made the active and inactive calls. How the source made its calls: active means growth percent below 10; inactive means the rest.

Legend:
Assay in all cases: NCI-60 one-dose screen, 48 h (100 = growth as untreated, 0 = no growth, -100 = all killed)
SK-MEL-2 melanoma = conditions: 10 µM
EKVX NSCLC = conditions: 10 µM
SN12C renal = conditions: 10 µM
UO-31 renal = conditions: 10 µM
TK-10 renal = conditions: 10 µM unless noted
ACHN renal = conditions: 10 µM
CAKI-1 renal = conditions: 10 µM
A498 renal = conditions: 10 µM
CCRF-CEM leukemia = conditions: 10 µM
MOLT-4 leukemia = conditions: 10 µM

Compound | growth (SK-MEL-2 melanoma) | growth (EKVX NSCLC) | growth (SN12C renal) | growth (UO-31 renal) | growth (TK-10 renal) | growth (ACHN renal) | growth (CAKI-1 renal) | growth (A498 renal) | growth (CCRF-CEM leukemia) | growth (MOLT-4 leukemia)
N#C/C(=C\c1cc(O)c(O)c(O)c1)C(N)=O | 123% | 97.4% | 107% | 110% | 116% | 96.6% | 93.6% | 119% | 74% | 73.1%
CN(C)c1ccc(CNC(C(=O)c2ccccc2)c2ccccc2)cc1 (stereo not given) | 74.5% | 101% | 115% | 102% | 112% | 101% | 102% | 8.44% (active) | 90.9% | 94.9%
N#CCc1ccc([N+](=O)[O-])cc1 | 107% | 97.8% | 101% | 72.1% | 107% | 103% | 93% | 90.7% | 100% | 74.2%
CC(=O)OCC(=O)[C@@]1(O)CC[C@H]2[C@@H]3CC[C@@H]4C[C@H](O)CC[C@]4(C)[C@H]3C(=O)C[C@@]21C | 101% | 98.4% | 102% | 96.3% | 110% | 107% | 89.4% | 91.8% | 74% | 79.8%
CC1CCC(C(=O)O)N1 (stereo not given) | 91.5% | 107% | 92.7% | 76.5% | 101% | 91.6% | 92.3% | 84% | 101% | 87.8%
COC(=O)c1cccnc1 | 93.2% | 105% | 93.2% | 78.9% | 96.9% | 90.6% | 94.8% | 101% | 96.2% | 98.3%
COc1cccc(Sc2ccc([N+](=O)[O-])c3no[n+]([O-])c23)c1 | 86.2% | 91.9% | 74.4% | -21.5% (active) | 60.3% | 9.88% (active) | 64.8% | 98% | -19.5% (active) | 0.692% (active)
COC(=O)c1cccc(Br)c1 | 110% | 87.1% | 104% | 101% | 106% | 108% | 102% | 86.3% | 98.2% | 111%
O=S(=O)(O)C(Nc1ccccc1)c1ccccc1 (stereo not given) | 82.2% | 104% | 97.8% | 92.7% | 100% | 97.6% | 93.8% | 81.3% | 115% | 106%
CC(=O)Oc1ccc(Br)cc1C(=O)O | 99.8% | 104% | 102% | 81.8% | 102% | 99.3% | 95.8% | 131% | 88.7% | 101%
CCOC(=O)C(C#N)Cc1ccccc1 (stereo not given) | 114% | 114% | 103% | 94.5% | 106% | 110% | 98.7% | 114% | 102% | 123%
CCCCC1C(=O)N(c2ccccc2)N(c2ccccc2)C1=O | 98.7% | 105% | 96.2% | 90.4% | 103% | 102% | 103% | 125% | 95.8% | 107%
Nc1ccc(CC(=O)O)c(N)c1 | 113% | 101% | 102% | 89% | 105% | 104% | 89% | 62.8% | -27.4% (active) | 101%
COCCOCCCl | 109% | 112% | 104% | 97.2% | 102% | 113% | 98.8% | 91.2% | 106% | 117%
CC(=O)OCC1OC(OC2=C(CC=C(C)C)C(=O)c3ccccc3C2=O)C(OC(C)=O)C(OC(C)=O)C1OC(C)=O (stereo not given) | 58.7% | 15.6% | 52% | 38.6% | 87.4% | 12.8% | 68.5% | 22.6% | -25.8% (active) | -26.7% (active)
CC(=O)OCCC(C)CCC=C(C)C (stereo not given) | 98.1% | 100% | 101% | 88% | 106% | 104% | 103% | 100% | 104% | 114%
CCC(O)CC(CC)CO (stereo not given) | 134% | 93.7% | 111% | 94.6% | 111% | 105% | 96.6% | 99.2% | 96.2% | 102%
Nc1ncnc2c1nc(N)n2C1OC(CO)C(O)C1O (stereo not given) | -11.6% (active) | -33.2% (active) | -22.8% (active) | -53.9% (active) | -14.2% (active) | 2.76% (active) | -28.6% (active) | -80.3% (active) | 1.73% (active) | 1.73% (active)
CCOC(=O)Nc1cc2c(c(N)n1)N=C(c1ccccc1)CO2 | 19.1% | 33.4% | 29.3% | 21.3% | 53.3% | 49.9% | 24.2% | 52% | 13.5% | 15.7%
O=c1cc(-c2ccccc2)[nH]c(=S)[nH]1 | 98.8% | 129% | 102% | 79.2% | 95.7% | 96.7% | 175% | 97.6% | 90.5% | 95.3%
CC(=O)N(C)c1ccc([N+](=O)[O-])cc1 | 92% | 122% | 96.9% | 104% | 95.8% | 99.4% | 107% | 116% | 119% | 75.9%
CCOC(=O)C(O)C(O)C(=O)OCC (stereo not given) | 103% | 111% | 102% | 97.1% | 102% | 109% | 101% | 101% | 107% | 104%
CCOC(=O)CCCC(=O)OCC | 111% | 108% | 114% | 89.7% | 101% | 105% | 95.2% | 92.1% | 110% | 101%
COc1cc2c3c(n(C)c(=O)c2cc1OC)-c1cc2c(cc1C3=O)OCO2 | 113% | 94.2% | 87% | 32.6% | 101% | 26.6% | 24.3% | 75.5% | 29.5% | 18.3%
NC(=S)NN=C1CCCC1 | 104% | 65.4% | 94.5% | 63.2% | 105% | 107% | 102% | 85.6% | 42.7% | 66.1%
CN(c1ccccc1)c1ncnc2c1ncn2C | 100% | 102% | 98% | 79.9% | 105% | 101% | 94% | 88.4% | 99.1% | 95.6%
CN(C)c1ccc(S(=O)(=O)O)cc1 | 86.2% | 107% | 105% | 87.9% | 89.2% | 93.9% | 105% | 94.9% | 95.9% | 107%
O=C(O)CCCCNC(=O)c1ccccc1 | 113% | 103% | 115% | 100% | 101% | 115% | 107% | 91.4% | 110% | 106%
CCCCNC1(C#N)CCN(Cc2ccccc2)CC1 | 102% | 95.5% | 104% | 81.1% | 105% | 106% | 76.1% | 78.5% | 102% | 152%
CC(=O)c1cc2c(cc1F)C(C)(C)CCC2(C)C | 104% | 111% | 98.5% | 80% | 109% | 91.9% | 112% | 92.6% | 120% | 89.1%
